# The supplement of paper PMC8728848
# The sample as a whole holds a higher share of the strongest signals than the screen did.
# How the values were obtained:
# Assay in all cases: glycan array binding signal (z-score within array); higher = stronger binding
# Conditions in all cases: glycan notation: IUPAC condensed, linker removed
# [1] = biological target: Fuc(a1-2)Gal(b1-3)GalNAc(a1-3)[Fuc(a1-2)]Gal(b1-4)Glc
# Method in brief: (§1)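 The binding signal is a Z-score computed within each array and averaged over linkers. Arrays of the same protein sequence at different concentrations or buffers were also averaged together. Data originate from 3228 arrays in the Consortium for Functional Glycomics database, kept only where the protein sequence was available.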
# [2] = biological target: Fuc(a1-2)Gal(b1-3)GalNAc(b1-3)Gal
# Method in brief: as §1
# [3] = biological target: Fuc(a1-2)Gal(b1-3)GlcNAc(b1-2)Man(a1-3)[Fuc(a1-2)Gal(b1-3)GlcNAc(b1-2)Man(a1-6)]Man(b1-4)GlcNAc(b1-4)[Fuc(a1-6)]GlcNAc
# Method in brief: as §1
# [4] = biological target: Fuc(a1-2)Gal(b1-3)GlcNAc6S
# Method in brief: as §1
# Fuc(a1-2)Gal(b1-4)Glc = biological target: Fuc(a1-2)Gal(b1-4)Glc
# Method in brief: as §1
# [5] = biological target: Fuc(a1-2)[Gal(a1-3)]Gal(b1-4)GlcNAc(b1-2)Man
# Method in brief: as §1
# [6] = biological target: Fuc(a1-2)[GalNAc(a1-3)]Gal(b1-3)GlcNAc(b1-6)GalNAc
# Method in brief: as §1
# [7] = biological target: Fuc(a1-2)[GalNAc(a1-3)]Gal(b1-4)GlcNAc(b1-6)GalNAc
# Method in brief: as §1
# [8] = biological target: Fuc(a1-2)[GalNAc(a1-3)]Gal(b1-4)[Fuc(a1-3)]GlcNAc
# Method in brief: as §1
# [9] = biological target: Fuc(a1-2)[GalNAc(a1-4)]Gal(b1-4)GlcNAc
# Method in brief: as §1
# [10] = biological target: Fuc(a1-3)[GalNAc(b1-4)]GlcNAc6S
# Method in brief: as §1
# Gal(a1-3)Gal = biological target: Gal(a1-3)Gal
# Method in brief: as §1
# Gal(a1-4)Gal(b1-4)GlcNAc = biological target: Gal(a1-4)Gal(b1-4)GlcNAc
# Method in brief: as §1
# Gal(b1-2)Gal = biological target: Gal(b1-2)Gal
# Method in brief: as §1
# [11] = biological target: Gal(b1-3)GlcNAc(b1-2)Man(a1-3)[Gal(b1-3)GlcNAc(b1-2)Man(a1-6)]Man(b1-4)GlcNAc(b1-4)[Fuc(a1-6)]GlcNAc
# Method in brief: as §1
# [12] = biological target: Gal(b1-3)GlcNAc(b1-2)[Gal(b1-3)GlcNAc(b1-6)]Man(a1-6)[Gal(b1-3)GlcNAc(b1-2)Man(a1-3)]Man(b1-4)GlcNAc(b1-4)GlcNAc
# Method in brief: as §1
# [13] = biological target: Gal(b1-3)GlcNAc(b1-3)Gal(b1-4)[Fuc(a1-3)]GlcNAc(b1-6)[Gal(b1-3)GlcNAc(b1-3)]Gal(b1-4)Glc
# Method in brief: as §1
# [14] = biological target: Gal(b1-3)[Fuc(a1-4)]GlcNAc(b1-6)GalNAc
# Method in brief: as §1
# [15] = biological target: Gal(b1-3)[Neu5Ac(a2-6)]GalNAc
# Method in brief: as §1
# [16] = biological target: Gal(b1-4)GlcNAc(b1-2)[Gal(b1-4)GlcNAc(b1-6)]Man(a1-6)[Gal(b1-4)GlcNAc(b1-2)Man(a1-3)]Man(b1-4)GlcNAc(b1-4)GlcNAc
# Method in brief: as §1
# [17] = biological target: Gal(b1-4)GlcNAc(b1-2)[Gal(b1-4)GlcNAc(b1-6)]Man(a1-6)[Gal(b1-4)GlcNAc(b1-2)Man(a1-3)]Man(b1-4)GlcNAc(b1-4)[Fuc(a1-6)]GlcNAc
# Method in brief: as §1
# [18] = biological target: Gal(b1-4)GlcNAc(b1-3)Gal(b1-4)GlcNAc(b1-3)Gal(b1-4)GlcNAc(b1-3)Gal(b1-4)GlcNAc(b1-3)Gal(b1-4)GlcNAc(b1-2)[Gal(b1-4)GlcNAc(b1-3)Gal(b1-4)GlcNAc(b1-3)Gal(b1-4)GlcNAc(b1-3)Gal(b1-4)GlcNAc(b1-3)Gal(b1-4)GlcNAc(b1-6)]Man(a1-6)[Gal(b1-4)GlcNAc(b1-3)Gal(b1-4)GlcNAc(b1-3)Gal(b1-4)GlcNAc(b1-3)Gal(b1-4)GlcNAc(b1-3)Gal(b1-4)GlcNAc(b1-2)Man(a1-3)]Man(b1-4)GlcNAc(b1-4)[Fuc(a1-6)]GlcNAc
# Method in brief: as §1
# Gal4S(b1-4)GlcNAc = biological target: Gal4S(b1-4)GlcNAc
# Method in brief: as §1
# GalNAc(b1-3)Gal = biological target: GalNAc(b1-3)Gal
# Method in brief: as §1
# GalNAc(b1-4)GlcNAc = biological target: GalNAc(b1-4)GlcNAc
# Method in brief: as §1
# GalNAc3S(b1-4)GlcNAc3S = biological target: GalNAc3S(b1-4)GlcNAc3S
# Method in brief: as §1
# GalNAc6S(b1-4)GlcNAc = biological target: GalNAc6S(b1-4)GlcNAc
# Method in brief: as §1
# [19] = biological target: GlcNAc(b1-3)Gal(b1-4)GlcNAc(b1-2)[GlcNAc(b1-3)Gal(b1-4)GlcNAc(b1-6)]Man(a1-6)[GlcNAc(b1-3)Gal(b1-4)GlcNAc(b1-2)Man(a1-3)]Man(b1-4)GlcNAc(b1-4)GlcNAc
# Method in brief: as §1
# [20] = biological target: GlcNAc(b1-3)Gal(b1-4)GlcNAc(b1-3)Gal(b1-4)GlcNAc(b1-2)Man(a1-3)[GlcNAc(b1-3)Gal(b1-4)GlcNAc(b1-3)Gal(b1-4)GlcNAc(b1-2)Man(a1-6)]Man(b1-4)GlcNAc(b1-4)[Fuc(a1-6)]GlcNAc
# Method in brief: as §1
# [21] = biological target: GlcNAc(b1-4)[GlcNAc(b1-6)]GalNAc
# Method in brief: as §1
# Man(a1-3)[Man(a1-6)]Man = biological target: Man(a1-3)[Man(a1-6)]Man
# Method in brief: as §1
# [22] = biological target: Neu5Ac(a2-3)Gal(b1-3)GlcNAc(b1-2)Man
# Method in brief: as §1
# [23] = biological target: Neu5Ac(a2-3)Gal(b1-3)GlcNAc(b1-6)GalNAc
# Method in brief: as §1
# [24] = biological target: Neu5Ac(a2-3)Gal(b1-4)GlcNAc(b1-3)Gal(b1-4)GlcNAc(b1-3)Gal(b1-4)GlcNAc(b1-2)Man(a1-3)[Neu5Ac(a2-3)Gal(b1-4)GlcNAc(b1-3)Gal(b1-4)GlcNAc(b1-3)Gal(b1-4)GlcNAc(b1-2)Man(a1-6)]GalNAc
# Method in brief: as §1
# [25] = biological target: Neu5Ac(a2-3)Gal(b1-4)GlcNAc(b1-3)Gal(b1-4)GlcNAc(b1-3)GalNAc
# Method in brief: as §1
# [26] = biological target: Neu5Ac(a2-3)Gal(b1-4)GlcNAc(b1-3)GalNAc
# Method in brief: as §1
# [27] = biological target: Neu5Ac(a2-3)Gal(b1-4)GlcNAc(b1-6)GalNAc
# Method in brief: as §1
# [28] = biological target: Neu5Ac(a2-6)Gal(b1-4)GlcNAc(b1-2)[Neu5Ac(a2-6)Gal(b1-4)GlcNAc(b1-4)]Man(a1-3)[GlcNAc(b1-4)][Neu5Ac(a2-6)Gal(b1-4)GlcNAc(b1-2)[Neu5Ac(a2-6)Gal(b1-4)GlcNAc(b1-6)]Man(a1-6)]Man(b1-4)GlcNAc(b1-4)GlcNAc
# Method in brief: as §1
# [29] = biological target: Neu5Ac(a2-6)Gal(b1-4)GlcNAc(b1-3)GalNAc
# Method in brief: as §1
# [30] = biological target: Neu5Ac(a2-6)Gal(b1-4)GlcNAc(b1-6)[Gal(b1-3)GlcNAc(b1-3)]Gal(b1-4)Glc
# Method in brief: as §1
# Neu5Ac(a2-6)GalNAc = biological target: Neu5Ac(a2-6)GalNAc
# Method in brief: as §1
# [31] = biological target: Neu5Ac(a2-6)GalNAc(b1-4)GlcNAc6S
# Method in brief: as §1
# [32] = biological target: Neu5Ac(a2-8)Neu5Ac(a2-3)[Gal(b1-3)GalNAc(b1-4)]Gal(b1-4)Glc
# Method in brief: as §1
# [33] = biological target: Neu5Gc(a2-3)Gal(b1-4)GlcNAc
# Method in brief: as §1
# [34] = biological target: Neu5Gc(b2-6)Gal(b1-4)GlcNAc
# Method in brief: as §1
binder,measurement,setting,value
Cohesin-mDC-ASGPR (Macaca mulatta) (protein) LDITSHHHHHHDDLDAVRIKVDTVNAKPGDTVRIPVRFSGIPSKGIANCDFVYSYDPNVLEIIEIEPGDIIVDPNPDKSFDTAVYPDRKIIVFLFAEDSGTGAYAITKDGVFATIVAKVKEGAPNGLSVIKFVEVGGFANNDLVEQKTQFFDGGVNVGDTTEPATPTTPVTTPTTTDDLDAASSQNSKFQRDLVTLRTDFSNFTSNTVAEIQALTSQGSSVEEMIASLKAEVEVIKQEQQAVHSEMLLRVQRLMQDLNKLTCQVATLKNNASTERTCCPVNWVEHQDSCYWFSRSGMPWAEAEKHCQLENAHLVVINSREEQNFVQEHLSFAYTWMGLSDREGAWKWVDGTDYETGFQNWKPGQPDDWQGHGLGGGEDCAHFHPDGRWNDDVCQRPYYWVCEAGLTQASQESH,glycan array binding signal (z-score),[1],-0.406
same,glycan array binding signal (z-score),[2],0.568
same,glycan array binding signal (z-score),[3],-0.227
same,glycan array binding signal (z-score),[4],0.873
same,glycan array binding signal (z-score),Fuc(a1-2)Gal(b1-4)Glc,-0.387
same,glycan array binding signal (z-score),[5],-0.34
same,glycan array binding signal (z-score),[6],3.22
same,glycan array binding signal (z-score),[7],3.46
same,glycan array binding signal (z-score),[8],0.425
same,glycan array binding signal (z-score),[9],3.47
same,glycan array binding signal (z-score),[10],3.4
same,glycan array binding signal (z-score),Gal(a1-3)Gal,-0.427
same,glycan array binding signal (z-score),Gal(a1-4)Gal(b1-4)GlcNAc,-0.412
same,glycan array binding signal (z-score),Gal(b1-2)Gal,-0.312
same,glycan array binding signal (z-score),[11],-0.402
same,glycan array binding signal (z-score),[12],-0.399
same,glycan array binding signal (z-score),[13],-0.418
same,glycan array binding signal (z-score),[14],3.02
same,glycan array binding signal (z-score),[15],-0.372
same,glycan array binding signal (z-score),[16],-0.394
same,glycan array binding signal (z-score),[17],-0.418
same,glycan array binding signal (z-score),[18],-0.379
same,glycan array binding signal (z-score),Gal4S(b1-4)GlcNAc,-0.407
same,glycan array binding signal (z-score),GalNAc(b1-3)Gal,3.51
same,glycan array binding signal (z-score),GalNAc(b1-4)GlcNAc,3.5
same,glycan array binding signal (z-score),GalNAc3S(b1-4)GlcNAc3S,-0.428
same,glycan array binding signal (z-score),GalNAc6S(b1-4)GlcNAc,3.82
same,glycan array binding signal (z-score),[19],-0.07
same,glycan array binding signal (z-score),[20],-0.329
same,glycan array binding signal (z-score),[21],-0.393
same,glycan array binding signal (z-score),Man(a1-3)[Man(a1-6)]Man,-0.397
same,glycan array binding signal (z-score),[22],-0.342
same,glycan array binding signal (z-score),[23],3.56
same,glycan array binding signal (z-score),[24],-0.248
same,glycan array binding signal (z-score),[25],-0.413
same,glycan array binding signal (z-score),[26],-0.418
same,glycan array binding signal (z-score),[27],3.67
same,glycan array binding signal (z-score),[28],-0.401
same,glycan array binding signal (z-score),[29],2.03
same,glycan array binding signal (z-score),[30],-0.418
same,glycan array binding signal (z-score),Neu5Ac(a2-6)GalNAc,3.61
same,glycan array binding signal (z-score),[31],2.56
same,glycan array binding signal (z-score),[32],3.49
same,glycan array binding signal (z-score),[33],-0.399
same,glycan array binding signal (z-score),[34],-0.424
